Results on 25 molecules are retold here after PubChem BioAssay AID1572 (National Center for Advancing Translational Sciences (NCATS), 2009).

Records with an inconclusive call do not appear. Activity calls are given as the source filed them. Calls follow the shape of the dose curve; as a rule, active = well fitted curve in either direction with a large enough effect; inconclusive = small, poorly fitted or top-dose-only effect; inactive = flat fitted curve, though single readings scatter.

The nature of this assay: Total Fluorescence Confirmation Counterscreen for Inhibitors of the Interaction of Thyroid Hormone Receptor and Steroid Receptor Coregulator 2. The settings on record: Texas Red total fluorescence, TRbeta/SRC2 FP artifact counterscreen; series mostly up to 92.2 µM; total fluorescence change, both ways: at the top concentration. In outline: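 Flags fluorescent or light-absorbing compounds: after 5 hr at ambient temperature, 0.6 uM TRbeta LBD plus 20 nM SRC2 Texas Red (1uM T3, 5% DMSO) read at 555/632 nm; TF = S + 2P from parallel and perpendicular channels.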
Consider `O=c1[nH]c(Nc2ccc(F)cc2)cc2ccccc12`, for which the “total fluorescence change, both ways” value is 3.63% (inactive). Still for that read-out and setting: the value for `CCCc1cc(=O)[nH]c(=S)[nH]1` was -2% (inactive); that for `O=C(Nc1nc2ccc(Cl)cc2s1)c1ccc(N2CCCCC2)c([N+](=O)[O-])c1` was 2.3% (inactive). As for `CN1N=C(C(C)(C)C)CC1=O`, the “total fluorescence change, both ways” value was 1.82% (inactive). On the same count and under the same terms, the value for `CS(=O)(=O)c1ccc(C(=O)OCC(=O)NC(=O)C2CCCCC2)cc1[N+](=O)[O-]` was -3.18% (inactive). Same read-out and setting: the value for `CCOc1ccc(NC(=O)C(c2ccccn2)N(C(=O)CCl)c2ccc(F)cc2)cc1` (stereo not given) was 1.73% (inactive). `Cc1ccccc1Nc1cc2ccccc2c(=O)[nH]1`: the Potency entry was “inactive”. With `CCCCCCN=CC1=C(O)CC(C)(C)CC1=O`, the “total fluorescence change, both ways” value is 3.03% (inactive). Same read-out and setting: the value for `CC(=O)NC1N=C(C)N(c2ccccc2)C1=O` (stereo not given) was 9.72% (inactive); that for `Cc1ccc(OC(=S)Nc2ccc(O)cc2)cc1` was -1.98% (inactive); that for `CC1=NN(c2ccc(F)cc2)C(=O)C1C(c1cccc(O)c1)c1c(C)[nH]n(-c2ccc(F)cc2)c1=O` (stereo not given) was -16.4% (inactive). The same measure, in the same setting: the value for `Nc1cc(-c2ccccc2)c[nH]c1=O` was -2.47% (inactive).

Take `CN1CCc2ccc3c4c2[C@]1(C)Cc1cccc(c1-4)OCO3`: the Potency is 100 µM [fluorescent] (active). On to `Cc1nc2ccccc2n2c(O)c(CC(=O)O)cc12`, for which the Potency was 31.6 µM [fluorescent] (active). For the molecule `Cn1c(CCN2CCCCC2)nc2cc(NS(=O)(=O)c3ccc(Cl)cc3)ccc21`, the “total fluorescence change, both ways” value was 5.61% (inactive).

Consider `COc1ccc2ccc3c(c2c1)N=CC1(O3)N(C)c2ccccc2C1(C)C` (stereo not given), for which the “total fluorescence change, both ways” value was 2.19% (inactive). With `COc1ccc(-c2nc(CS(=O)CC(=O)NCc3ccccn3)c(C)o2)cc1` (stereo not given), the Potency was 35.5 µM [fluorescent] (active). In the case of `Cc1ccc(-c2nc(S(=O)(=O)c3ccc(F)cc3)c(SCC(=O)NCC3CCCO3)o2)cc1` (stereo not given), the “total fluorescence change, both ways” value is -10.4% (inactive). Turning to `Cn1cc(/C=C2\SC(=S)N(NC(=O)c3ccccc3)C2=O)c2ccccc21`, the Potency was 70.8 µM [fluorescent] (active).

Regarding `CCSc1ncc(Cl)c(C(=O)Nc2nc3ccc(OC)cc3s2)n1`, the “total fluorescence change, both ways” value was 5.03% [at 184 µM] (inactive). On the same count and under the same terms, next, `Cc1nnc(SCC(=O)Nc2ccc(N(C)C)cc2)[nH]c1=O`: 4.51% [at 184 µM] (inactive).

As for `CCN(CC)S(=O)(=O)c1cccc(N=NC2=C(O)CCCC2=O)c1`, the “total fluorescence change, both ways” value was 6.08% (inactive).

Consider `COC(=O)c1ccccc1-c1ccc(C(c2c(C)[nH][nH]c2=O)c2c(C)[nH][nH]c2=O)o1`, for which the “total fluorescence change, both ways” value is 4.88% (inactive). Same read-out and setting: the value for `CN1c2ccccc2C(C)(C)C12C=Nc1c(cc(N3CCOCC3)c3ccccc13)O2` (stereo not given) was 2.92% (inactive). For `O=C1CNC(=S)N1c1nc(-c2ccccc2)cs1`, the Potency is 11.2 µM [quencher] (active).
